Where “and” joins values, the source holds several entries; their conditions need not be identical. Equal values may be shown once. Among all 5,500 compounds or so, about 2,000 (36%) were called active. Another 18% or so got no clear call; they are omitted. Cut-off read from the data, not from the text of the source: active = normalized growth mostly below about 0.91 (no sharp cut-off); inconclusive = no clear call, values can overlap the other calls; inactive = mostly above about 0.92. Some of the results follow.
Test: chemical genetic growth profiling, strain panel (AID 1159580);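 note: tested at 20 µM; growth read once vehicle control cultures reached saturation at 30 °C; 1 = growth at the plate median or of vehicle wells; lower values mean less growth of the strain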
Conditions: S. cerevisiae deletion strains, growth OD

Measured: normalized growth

Cc1ccc(C(C)C)cc2c(C)ccc1-2
inactive: locus YAL013W, strain DEP1, active compounds read low 1 | locus YAL021C, strain ccr4, active compounds read low 1 | locus YAL026C, strain drs2, active compounds read low 1.02 | locus YAL030W, strain snc1, active compounds read low 1 | locus YBL061C, strain skt5, active compounds read low 1 | locus YBR009C, strain hhf1, active compounds read low 0.999 | locus YBR021W, strain FUR4, active compounds read low 1.01 | locus YBR023C, strain chs3, active compounds read low 1 | locus YBR171W, strain sec66, active compounds read low 1.02 | locus YBR229C, strain ROT2, active compounds read low 1 | locus YBR231C, strain swc5, active compounds read low 1 | locus YBR279W, strain paf1, active compounds read low 1.01 | locus YCL011C, strain gbp2, active compounds read low 1.01 | locus YCL016C, strain dcc1, active compounds read low 0.985 | locus YCL029C, strain bik1, active compounds read low 1.03 | locus YCL061C, strain MRC1, active compounds read low 1.01 | locus YCL069W, strain vba3, active compounds read low 0.996 | locus YCR088W, strain abp1, active compounds read low 1.01 | locus YDL005C, strain med2, active compounds read low 1.01 | locus YDL035C, strain GPR1, active compounds read low 1 | locus YDL040C, strain nat1, active compounds read low 0.99 | locus YDL074C, strain BRE1, active compounds read low 0.944 | locus YDL101C, strain DUN1, active compounds read low 0.991 | locus YDL134C, strain PPH21, active compounds read low 0.984 | locus YDL185W, strain tfp1, active compounds read low 1.02 | locus YDL192W, strain arf1, active compounds read low 1.02 | locus YDR001C, strain nth1, active compounds read low 1 | locus YDR069C, strain doa4, active compounds read low 1 | locus YDR101C, strain arx1, active compounds read low 1.02 | locus YDR137W, strain rgp1, active compounds read low 0.978 | locus YDR159W, strain sac3, active compounds read low 1.05 | locus YDR162C, strain NBP2, active compounds read low 1 | locus YDR195W, strain ref2 0.975 | locus YDR297W, strain sur2, active compounds read low 1 | locus YDR318W, strain mcm21, active compounds read low 1.01 | locus YDR334W, strain swr1, active compounds read low 1 | locus YDR335W, strain msn5, active compounds read low 0.997 | locus YDR388W, active compounds read low 1.03 | locus YDR392W, strain spt3, active compounds read low 0.906 | locus YDR502C, strain sam2, active compounds read low 1 | locus YEL003W, strain gim4, active compounds read low 0.998 | locus YEL037C, strain rad23, active compounds read low 1 | locus YEL061C, strain CIN8 (second series), active compounds read low 1 | locus YEL061C, strain CIN8, active compounds read low 0.998 | locus YER015W, strain faa2, active compounds read low 1 | locus YER016W, strain bim1, active compounds read low 1 | locus YER110C, active compounds read low 1.04 | locus YER111C, strain swi4, active compounds read low 1.01 | locus YER155C, strain BEM2 (second series), active compounds read low 0.998 | locus YER155C, strain BEM2, active compounds read low 1.01 | locus YER167W, strain BCK2, active compounds read low 0.988 | locus YFR010W, strain ubp6, active compounds read low 1.01 | locus YGL078C, strain dbp3, active compounds read low 1.02 | locus YGL086W, strain mad1, active compounds read low 0.994 | locus YGL167C, strain pmr1, active compounds read low 1.01 | locus YGL173C, strain kem1, active compounds read low 1.01 | locus YGL227W, strain vid30, active compounds read low 1.01 | locus YGL240W, strain doc1, active compounds read low 1.01 | locus YGL248W, strain PDE1, active compounds read low 1 | locus YGL253W, strain hxk2, active compounds read low 1.03 | locus YGR078C, strain PAC10, active compounds read low 0.948 | locus YGR135W, strain pre9, active compounds read low 1.03 | locus YGR252W, strain gcn5, active compounds read low 1.02 | locus YHR013C, strain ard1, active compounds read low 1.02 | locus YHR027C, strain rpn1, active compounds read low 1 | locus YHR030C, strain SLT2, active compounds read low 1 and 0.968 | locus YHR079C, strain IRE1 (second series), active compounds read low 1.02 | locus YHR079C, strain IRE1, active compounds read low 0.977 | locus YHR094C, strain hxt1, active compounds read low 1.02 | locus YHR129C, strain ARP1, active compounds read low 1 | locus YHR142W, strain chs7, active compounds read low 1.02 | locus YHR200W, strain rpn10, active compounds read low 1.02 | locus YIL066C, strain RNR3, active compounds read low 0.986 | locus YIL073C, strain SPO22, active compounds read low 1.09 | locus YIL125W, strain kgd1, active compounds read low 1.01 | locus YIR030C, strain dcg1, active compounds read low 1.02 | locus YJL092W, strain hpr5, active compounds read low 1 | locus YJL095W, strain BCK1 (second series), active compounds read low 1 | locus YJL095W, strain BCK1, active compounds read low 0.972 and 1.03 | locus YJL115W, strain asf1, active compounds read low 0.992 | locus YJL129C, strain trk1, active compounds read low 1.01 | locus YJL134W, strain LCB3, active compounds read low 1 | locus YJL154C, strain vps35, active compounds read low 0.999 | locus YJL164C, strain tpk1, active compounds read low 0.991 | locus YJL166W, strain qcr8, active compounds read low 0.994 | locus YJL168C, strain set2, active compounds read low 1.02 | locus YJL187C, strain SWE1 (second series), active compounds read low 0.995 | locus YJL187C, strain SWE1, active compounds read low 1.01
